Consider five molecules from the supplement of paper PMC11624193, “Coupling cellular drug-target engagement to downstream pharmacology with CeTEAM” (Nature Communications, 2024).

Where a name gives a salt, the structure may show the parent alone.

The target in this test is PARP1 L713F-nLuc biosensor (HCT116) (UniProt P09874). The experiment in a line: PARP1 L713F-nLuc/akaLuc ratio relative to DMSO control (biosensor stabilization) (fold change); higher = more PARP1 biosensor stabilization (target engagement / stabilizer), active = hit call of the paper. The following applies: stock concentration (mM; final µM = stock mM x 1): 10; 24 h.
Sequence of PARP1 L713F-nLuc biosensor (HCT116) (P09874 whole entry L713F, looked up): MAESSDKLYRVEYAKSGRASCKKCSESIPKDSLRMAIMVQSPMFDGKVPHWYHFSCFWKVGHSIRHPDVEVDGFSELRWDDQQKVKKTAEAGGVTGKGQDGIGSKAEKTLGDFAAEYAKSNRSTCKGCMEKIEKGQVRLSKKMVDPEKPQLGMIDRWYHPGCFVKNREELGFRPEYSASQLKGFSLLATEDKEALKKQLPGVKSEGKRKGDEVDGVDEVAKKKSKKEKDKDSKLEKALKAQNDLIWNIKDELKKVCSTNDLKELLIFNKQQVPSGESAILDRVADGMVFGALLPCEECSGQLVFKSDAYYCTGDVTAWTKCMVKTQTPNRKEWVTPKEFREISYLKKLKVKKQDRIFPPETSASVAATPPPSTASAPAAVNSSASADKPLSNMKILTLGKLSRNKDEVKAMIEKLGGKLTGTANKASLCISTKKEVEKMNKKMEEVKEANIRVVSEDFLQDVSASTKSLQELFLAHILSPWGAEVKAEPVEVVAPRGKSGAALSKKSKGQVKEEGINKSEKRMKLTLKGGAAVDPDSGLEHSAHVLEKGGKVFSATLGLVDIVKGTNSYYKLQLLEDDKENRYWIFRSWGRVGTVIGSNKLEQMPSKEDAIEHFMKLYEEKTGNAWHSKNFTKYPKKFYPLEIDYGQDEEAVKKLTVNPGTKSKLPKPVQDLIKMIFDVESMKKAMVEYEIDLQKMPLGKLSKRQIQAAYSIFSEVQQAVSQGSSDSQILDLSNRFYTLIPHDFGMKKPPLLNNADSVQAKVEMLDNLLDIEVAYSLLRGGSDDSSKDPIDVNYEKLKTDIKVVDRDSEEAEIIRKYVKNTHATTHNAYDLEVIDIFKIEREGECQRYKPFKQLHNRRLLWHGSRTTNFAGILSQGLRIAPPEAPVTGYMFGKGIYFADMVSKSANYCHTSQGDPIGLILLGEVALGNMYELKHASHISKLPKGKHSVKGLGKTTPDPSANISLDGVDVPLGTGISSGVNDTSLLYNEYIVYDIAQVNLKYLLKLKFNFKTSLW
Take `CNCCN(C)Cc1c[nH]nc1-c1ccc(O[C@H]2C[C@H](OCCC3CCOCC3)C2)cc1`: the “PARP1 L713F-nLuc/akaLuc ratio” value is 0.64 (inactive).

`NC(=O)[C@H]1CCCc2c1[nH]c1ccc(Cl)cc21` [(S)-Selisistat]: the “PARP1 L713F-nLuc/akaLuc ratio” value is 0.706 (inactive).

For the molecule `C[C@H]1CNCCCN1S(=O)(=O)c1cccc2cncc(F)c12` [Ripasudil (K-115) hydrochloride dihydrate], the “PARP1 L713F-nLuc/akaLuc ratio” value was 1.12 (inactive).

In the case of `CCN(CCN(C)C)C(=O)CNCc1cc(C(N)=O)ccn1` [KDOAM-25 (citrate)], the “PARP1 L713F-nLuc/akaLuc ratio” value is 1.15 (inactive).

In the case of `C=CC(=O)Nc1cccc(CNc2nc(Nc3ccc(N4CCN(C)CC4)cc3OC)ncc2Cl)c1`, the “PARP1 L713F-nLuc/akaLuc ratio” value was 1.54 (inactive).
